From PubChem BioAssay (NCATS)
Records with an inconclusive call do not appear. Activity calls are given as the source filed them. Calls come from the whole dose curve; as a rule, active = well fitted curve in the direction sought with a large enough effect; inconclusive = small, poorly fitted or top-dose-only effect, or another doubt; inactive = no such curve, though single readings can be large; an effect the other way counts as inactive or inconclusive.

Assays:
[1] = system: HACAT; experiment: qHTS assay to identify novel small-molecules to repurpose for Merkel cell carcinoma treatment (AID 1296009); details: MCC and control cell lines, CellTiter-Glo viability, 72 h; at 44.8 µM (top of the series) unless noted; note: nearly all actives have a fitted effect of over 60% in size
Procedure, shortened: (§1)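 Cell viability measured by CellTiter-Glo following 72 hr compound treatment at 37 degree celsius, with NPC and MIPE libraries tested in 8- and 11-point concentration series.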

[2] = system: NIH3T3; experiment: as above; details: MCC and control cell lines, CellTiter-Glo viability, 72 h; at 44.8 µM (top of the series) unless noted
Procedure, shortened: as §1

[3] = system: C33A; experiment: Primary qHTS to identify gynecologic anti-cancer compounds using libraries of approved drugs and bioactive compounds (AID 1345084); details: Gynecologic cancer cell panel viability, ATPlite luminescence, 48 h; series mostly up to 57.5 µM; note: nearly all actives have a fitted effect of over 55% in size
Procedure, shortened: (§2)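 In this quantitative HTS, cell killing is estimated from loss of ATP-dependent luciferase light. Cells see five compound concentrations over a 48 h exposure.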

[4] = system: CAOV3; experiment: as above; details: Gynecologic cancer cell panel viability, ATPlite luminescence, 48 h; series mostly up to 57.5 µM
Procedure, shortened: as §2

[5] = system: CASKI; experiment: as above; details: Gynecologic cancer cell panel viability, ATPlite luminescence, 48 h; series mostly up to 57.5 µM
Procedure, shortened: as §2

[6] = system: Es-2; experiment: as above; details: Gynecologic cancer cell panel viability, ATPlite luminescence, 48 h; series mostly up to 57.5 µM
Procedure, shortened: as §2

[7] = system: HeLa; experiment: as above; details: Gynecologic cancer cell panel viability, ATPlite luminescence, 48 h; series mostly up to 57.5 µM
Procedure, shortened: as §2

[8] = system: Hek293T; experiment: as above; details: Gynecologic cancer cell panel viability, ATPlite luminescence, 48 h, control line for the selectivity index; series mostly up to 57.5 µM
Procedure, shortened: as §2

[9] = system: JEG-3; experiment: as above; details: Gynecologic cancer cell panel viability, ATPlite luminescence, 48 h; series mostly up to 57.5 µM
Procedure, shortened: as §2

[10] = system: OV90; experiment: as above; details: Gynecologic cancer cell panel viability, ATPlite luminescence, 48 h; series mostly up to 57.5 µM
Procedure, shortened: as §2

[11] = system: PA-1; experiment: as above; details: Gynecologic cancer cell panel viability, ATPlite luminescence, 48 h; series mostly up to 57.5 µM
Procedure, shortened: as §2

[12] = system: SKOV3; experiment: as above; details: Gynecologic cancer cell panel viability, ATPlite luminescence, 48 h; series mostly up to 57.5 µM
Procedure, shortened: as §2

[13] = system: Tov-21-G; experiment: as above; details: Gynecologic cancer cell panel viability, ATPlite luminescence, 48 h; series mostly up to 57.5 µM
Procedure, shortened: as §2

[14] = system: Tov112D; experiment: as above; details: Gynecologic cancer cell panel viability, ATPlite luminescence, 48 h; series mostly up to 57.5 µM
Procedure, shortened: as §2

Measured: Potency

C[C@@H](NC(=O)c1cc(C(=O)N[C@@H](Cc2ccccc2)[C@H](O)CNC2CC2)cc(N(C)S(C)(=O)=O)c1)c1ccccc1
inactive: [1] | [2] | [3] | [4] | [5] | [6] | [7] | [8] | [9] | [10] | [11] | [12] | [13] | [14]

C=C1CC2C3(C)C=CC(=O)OC(C)(C)C3CC(OC(C)=O)C2(C)C2C(=O)OC(C)C(=O)C12C (centres undefined)
inactive: [1] inactive [at 17.4 µM] | [2] inactive [at 17.4 µM] | [3] | [4] | [5] | [6] | [7] | [8] | [9] | [10] | [11] | [12] | [13] | [14]

CN(C)CCC[C@]1(c2ccc(F)cc2)OCc2cc(C#N)ccc21
inactive: [1] | [2] | [3] | [4] | [5] | [6] | [7] | [8] | [9] | [10] | [11] | [12] | [13] | [14]

COc1ccc(CCc2nc3cc(-c4c(C)noc4C)ccc3n2C[C@H](C)N2CCOCC2)cc1Cl
inactive: [1] | [2] | [3] | [4] | [5] | [6] | [7] | [8] | [9] | [10] | [11] | [12] | [13] | [14]

Cc1ccc(C)c(S(=O)(=O)n2cnc3ccccc32)c1
inactive: [1] | [2] | [3] | [4] | [5] | [6] | [7] | [8] | [9] | [10] | [11] | [12] | [13] | [14]

C/C=C1\[C@H](O[C@@H]2O[C@H](CO)[C@@H](O)[C@H](O)[C@H]2O)OC=C(C(=O)O)[C@H]1CC(=O)OCCc1ccc(O)cc1
inactive: [1] inactive [at 17.4 µM] | [2] inactive [at 17.4 µM] | [3] | [4] | [5] | [6] | [7] | [8] | [9] | [10] | [11] | [12] | [13] | [14]

O=C(O)Cc1cn([C@@H]2OC[C@@H](O[C@@H]3O[C@H](CO)[C@@H](O)[C@H](O)[C@H]3O)[C@H](O)[C@H]2O[C@@H]2O[C@H](CO)[C@@H](O)[C@H](O)[C@H]2O)c2ccccc12
inactive: [1] inactive [at 17.4 µM] | [2] inactive [at 17.4 µM] | [3] | [4] | [5] | [6] | [7] | [8] | [9] | [10] | [11] | [12] | [13] | [14]

CC(=O)/C=C/C1C(C)CC(O[C@@H]2O[C@H](CO)[C@@H](O)[C@H](O)[C@H]2O)CC1(C)C (some centres undefined)
inactive: [1] | [2] | [3] | [4] | [5] | [6] | [7] | [8] | [9] | [10] | [11] | [12] | [13] | [14]

CCCC/C=C\CCCCCc1cc(=O)c2ccccc2n1C
inactive: [1] | [2] | [3] | [4] | [5] | [6] | [7] | [8] | [9] | [10] | [11] | [12] | [13] | [14]

CCCc1[nH]nc2c1C(c1cc(Cl)cc(Cl)c1O)C(C#N)=C(N)O2 (centres undefined)
inactive: [1] | [2] | [3] | [4] | [5] | [6] | [7] | [8] | [9] | [10] | [11] | [12] | [13] | [14]

COC(=O)c1ccccc1O[C@@H]1O[C@H](CO[C@@H]2OC[C@@H](O)[C@H](O)[C@H]2O)[C@@H](O)[C@H](O)[C@H]1O
inactive: [1] inactive [at 17.4 µM] | [2] inactive [at 17.4 µM] | [3] | [4] | [5] | [6] | [7] | [8] | [9] | [10] | [11] | [12] | [13] | [14]
